# Data as given in PubChem BioAssay (Tox21).
# “And” between values parts separate entries of the source, which are not always exact repeats. Identical values can stand only once. Records with an inconclusive call do not appear. Entries that show only a call come without a potency. The source holds several records for some structures; these can differ, active in one and inactive in another. The source made the active and inactive calls. Unless noted, the call rests on the fitted dose curve; in most records, active means well fitted curve in the direction sought with a large enough effect in the repeat runs; inconclusive means weak or mixed curves; inactive means no such curve, though single readings can be large; an effect the other way counts as inactive or inconclusive.
# Key:
# [1] = qHTS assay to identify small molecule agonists of H2AX - cell viability counter screen (AID 1224847; calls by dose curve; further: nearly all actives have a fitted effect of over 30% in size; further: potency means the concentration at half of the fitted maximal effect;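 on activity change, negative = cytotoxicity: wild-type CHO-K1 cells; top concentration of the series differs between compounds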)
# Outline: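 CHO-K1 cells plated overnight at 37C, then exposed 3 h at 37C to compounds at 15 concentrations (0.76% DMSO final). Viability by CellTiter-Glo luminescence after 30 min at room temperature.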
# [2] = qHTS RealTime-Glo MT Cell Viability Assay in HepG2 cells - 24 hour (AID 1224867); further: nearly all actives have a fitted effect of over 50% in size; further: potency means the concentration at half of the fitted maximal effect
# Outline: (§1)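 Cells + NanoLuc/prosubstrate dispensed (600 cells/well) → 5 h at 37 C/5% CO2 → compounds in DMSO transferred → 40 h incubation at 37 C, luminescence read at 0, 8, 16, 24, 32, 40 h.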
# [3] = qHTS RealTime-Glo MT Cell Viability Assay in HEK293 cells - 32 hour (AID 1224868); further: nearly all actives have a fitted effect of over 50% in size; further: potency means the concentration at half of the fitted maximal effect
# Outline: (§2)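 Tox21 10K qHTS, HEK293, 600 cells/well, RealTime-Glo reagent co-dispensed with cells; 5 h preincubation, compound by pintool, 37 C, luminescence at 0–40 h.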
# [4] = qHTS RealTime-Glo MT Cell Viability Assay in HepG2 cells - 40 hour (AID 1224870); further: nearly all actives have a fitted effect of over 50% in size; further: potency means the concentration at half of the fitted maximal effect
# Outline: (§3)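 Real-time viability: cells seeded at 600 per well together with NanoLuc and cell-permeant prosubstrate, compounds added after 5 h incubation. Luminescence tracked at 0, 8, 16, 24, 32 and 40 h of exposure.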
# [5] = qHTS RealTime-Glo MT Cell Viability Assay in HEK293 cells - 16 hour (AID 1224872); further: nearly all actives have a fitted effect of over 50% in size; further: potency means the concentration at half of the fitted maximal effect; on activity change, negative = cytotoxicity: top concentration of the series differs between compounds
# Outline: as §2
# [6] = qHTS RealTime-Glo MT Cell Viability Assay in HepG2 cells - 8 hour (AID 1224873); further: nearly all actives have a fitted effect of over 55% in size; further: potency means the concentration at half of the fitted maximal effect
# Outline: as §3
# [7] = qHTS RealTime-Glo MT Cell Viability Assay in HEK293 cells - 40 hour (AID 1224874); settings: RealTime-Glo luminescence; max response: stronger effect = lower value; further: nearly all actives have a fitted effect of over 50% in size; further: potency means the concentration at half of the fitted maximal effect
# Outline: (§4)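 600 HEK293 cells per well, dispensed already mixed with RealTime-Glo MT reagents. Compound dosing came 5 h later. The same wells were read for luminescence at 0, 8, 16, 24, 32 and 40 h of exposure at 37 C.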
# [8] = A CellTox Green Cytotoxicity Assay to monitor cytotoxicity in HepG2 cells - 16 hour (AID 1224876); further: nearly all actives have a fitted effect of over 45% in size; further: potency means the concentration at half of the fitted maximal effect
# Outline: (§5)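 First, HepG2 cells (600/well) mixed with reagent were plated; second, after 5 h at 37 C they received compounds via pintool; third, fluorescence was measured at 0 h through 40 h at 8 h intervals.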
# [9] = qHTS RealTime-Glo MT Cell Viability Assay in HepG2 cells - 32 hour (AID 1224877); further: nearly all actives have a fitted effect of over 55% in size; further: potency means the concentration at half of the fitted maximal effect
# Outline: as §1
# [10] = A CellTox Green Cytotoxicity Assay to monitor cytotoxicity in HepG2 cells - 24 hour (AID 1224878); further: nearly all actives have a fitted effect of over 45% in size; further: potency means the concentration at half of the fitted maximal effect
# Outline: as §5
# [11] = A CellTox Green Cytotoxicity Assay to monitor cytotoxicity in HepG2 cells - 40 hour (AID 1224879); further: nearly all actives have a fitted effect of over 40% in size; further: potency means the concentration at half of the fitted maximal effect
# Outline: as §5
# [12] = qHTS RealTime-Glo MT Cell Viability Assay in HEK293 cells - 0 hour (AID 1224880); further: top concentration of the series differs between compounds; nearly all actives have a fitted effect of over 45% in size
# Outline: as §4
# [13] = A CellTox Green Cytotoxicity Assay to monitor cytotoxicity in HepG2 cells - 0 hour (AID 1224882); further: nearly all actives have a fitted effect of over 35% in size
# Outline: as §5
# [14] = A CellTox Green Cytotoxicity Assay to monitor cytotoxicity in HEK293 cells - 0 hour (AID 1224869); further: nearly all actives have a fitted effect of over 50% in size
# Outline: (§6)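 Dead-cell fluorescence measured kinetically: asymmetric cyanine dye, HEK293, 600 cells/well, 5 h settle, 23 nL cpd/DMSO, 37 C, reads 0–40 h every 8 h.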
# [15] = A CellTox Green Cytotoxicity Assay to monitor cytotoxicity in HEK293 cells - 40 hour (AID 1224871); further: nearly all actives have a fitted effect of over 45% in size; further: potency means the concentration at half of the fitted maximal effect
# Outline: as §6
# [16] = A CellTox Green Cytotoxicity Assay to monitor cytotoxicity in HEK293 cells - 24 hour (AID 1224875); further: nearly all actives have a fitted effect of over 45% in size; further: potency means the concentration at half of the fitted maximal effect; on activity change: series mostly up to about 77 µM
# Outline: as §6
# [17] = A CellTox Green Cytotoxicity Assay to monitor cytotoxicity in HEK293 cells - 32 hour (AID 1224881); further: nearly all actives have a fitted effect of over 40% in size; further: potency means the concentration at half of the fitted maximal effect
# Outline: as §6
SMILES,Potency [1],Potency [2],Potency [3],Potency [4],Potency [5],Potency [6],Potency [7],Potency [8],Potency [9],Potency [10],Potency [11],Potency [12],Potency [13],Potency [14],Potency [15],max response [7],Potency [16],Potency [17],"activity change, negative = cytotoxicity [12]",cytotoxicity [13]
CCOC(=O)CC(=O)CCl,inactive,inactive,43.6 µM (active),inactive,38.9 µM (active),inactive,43.6 µM (active),inactive,inactive,inactive,inactive,inactive,inactive,,,,,,,
CCCCCCCCCCCCCCC(Br)C(=O)O (stereo unspecified),inactive,inactive,inactive,inactive,inactive,,,inactive,,,17.4 µM (active),inactive,inactive,inactive,inactive,-7.18% (inactive),inactive,inactive,,
CN(C)CCc1c[nH]c2ccc(O)cc12,inactive,inactive,inactive,inactive,inactive,inactive,,inactive,,inactive,,inactive,inactive,inactive,,2.26% (inactive),inactive,inactive,,
C[C@]12CC[C@H]3[C@@H](CCC4=CC(=O)CC[C@@]43C)[C@@H]1CC[C@@H]2O,inactive,,48.6 µM (active),inactive,,inactive,48.6 µM (active),inactive,inactive,inactive,,inactive,inactive,,,,,,,
CNC(C)Cc1ccc2c(c1)OCO2 (stereo unspecified),inactive,inactive,inactive,inactive,inactive,inactive,,inactive,inactive,inactive,inactive,inactive,inactive,inactive,inactive,-1.8% (inactive),inactive,inactive,,
CC(C)[C@H](C(=O)O[C@H](C#N)c1cccc(Oc2ccccc2)c1)c1ccc(Cl)cc1,inactive,inactive,,inactive,,,,inactive,inactive,inactive,inactive,inactive,,inactive,inactive,,inactive,inactive,,
Nc1ccccc1C(=O)OC/C=C/c1ccccc1,101 µM (active),inactive,24.6 µM (active),inactive,24.6 µM (active),inactive,24.6 µM (active),inactive,inactive,inactive,inactive,inactive,inactive,inactive,,,inactive,inactive,,
[Hg+2].[I-].[I-],8 µM (active),9.77 µM (active),3.09 µM (active),12.3 µM (active),3.47 µM (active),12.3 µM (active),2.45 µM (active),12.3 µM (active),,11 µM (active),6.16 µM (active),,inactive,,21.9 µM (active),,24.5 µM (active),21.9 µM (active),,
ClC1=C(Cl)C2(Cl)C3C(Cl)C=CC3C1(Cl)C2(Cl)Cl (stereo unspecified),113 µM (active),,49.2 µM (active) and 49 µM (active),inactive,43.8 µM (active) and 43.6 µM (active),,49.2 µM (active) and 49 µM (active),,,,,inactive,,,55.2 µM (active) and 49 µM (active),,,55.2 µM (active) and 49 µM (active),,
CCOC(=O)C1(c2ccccc2)CCN(CCC(C#N)(c2ccccc2)c2ccccc2)CC1,inactive,inactive,inactive,inactive,inactive,,,inactive,inactive,inactive,inactive,inactive,inactive,inactive,,,inactive,inactive,,
CN(C)CCc1c[nH]c2cccc(O)c12,inactive,inactive,inactive,inactive,inactive,,,inactive,inactive,inactive,,inactive,inactive,inactive,inactive,-1.01% (inactive),inactive,inactive,,
ClCc1ccccc1CCl,inactive,inactive,,inactive,,inactive,,inactive,inactive,,,inactive,inactive,inactive,49 µM (active),,inactive,,,
CC(=[OH+])/C=C(/C)[O-].CC(=[OH+])/C=C(\C)[O-].CC(=[OH+])/C=C(\C)[O-].[Fe],inactive,inactive,inactive,inactive,inactive,,,inactive,inactive,inactive,inactive,,inactive,,inactive,5.66% (inactive),inactive,inactive,,
CCCCCCCCCCCCCCCC[N+](C)(C)C,54.6 µM (active) and 101 µM (active) and 49.2 µM (active),,9.42 µM (active) and 21.9 µM (active) and 8.49 µM (active),24.5 µM (active) and 21.3 µM (active),10.6 µM (active) and 21.9 µM (active),inactive and 49 µM (active),8.4 µM (active) and 21.9 µM (active) and 9.52 µM (active),23.7 µM (active) and 49 µM (active) and 23.9 µM (active),,21.1 µM (active) and 23.9 µM (active),21.1 µM (active) and 13.8 µM (active) and 21.3 µM (active),,inactive,inactive,23.7 µM (active) and 43.6 µM (active) and 23.9 µM (active),,23.7 µM (active) and 43.6 µM (active) and 19 µM (active),23.7 µM (active) and 43.6 µM (active) and 23.9 µM (active),,
CCN(CC)C(=S)[S-].CCN(CC)C(=S)[S-].[Zn+2],50 µM (active),13.7 µM (active),4.86 µM (active),10.9 µM (active),5.45 µM (active),,2.73 µM (active),,13.7 µM (active),12.2 µM (active),10.9 µM (active),inactive,,inactive,,,15.4 µM (active),15.4 µM (active),,
CN(C)C(=S)[S-].CN(C)C(=S)[S-].[Cu+2],27.5 µM (active),,1.34 µM (active),2.38 µM (active),1.89 µM (active),6.7 µM (active),1.19 µM (active),4.23 µM (active),2.67 µM (active),2.38 µM (active),2.67 µM (active),,,,2.38 µM (active),,2.38 µM (active),2.38 µM (active),-3.44% [at 15.8 µM] (inactive),0.299% [at 15.8 µM] (inactive)
CCCN(CC)CC1COC2(CCC(C(C)(C)C)CC2)O1 (stereo unspecified),inactive,,inactive,inactive,inactive,inactive,,inactive,inactive,inactive,inactive,inactive,inactive,inactive,,-8.74% (inactive),inactive,,,
CCCCCCCCc1ccc(O)cc1,25.5 µM (active),,5.53 µM (active),,4.39 µM (active),,17 µM (active),38 µM (active),,19.6 µM (active),19.6 µM (active),,inactive,,19.6 µM (active),,17.5 µM (active),17.5 µM (active),,
CC1(C)C(/C=C(\Cl)C(F)(F)F)C1C(=O)OC(C#N)c1cccc(Oc2ccccc2)c1 (stereo unspecified),inactive,inactive,,inactive,,inactive,,inactive,,inactive,inactive,inactive,inactive,inactive,inactive,,inactive,inactive,,
CC(C)OC(=O)C(O)(c1ccc(Cl)cc1)c1ccc(Cl)cc1,56.6 µM (active),,21.9 µM (active),,30.9 µM (active),,,,,27.5 µM (active),38.9 µM (active),inactive,,inactive,,,,54.9 µM (active),,
CCOCn1c(-c2ccc(Cl)cc2)c(C#N)c(Br)c1C(F)(F)F,2.53 µM (active),,4.36 µM (active),,6.16 µM (active),,4.36 µM (active),inactive,,17.4 µM (active),12.3 µM (active),inactive,inactive,inactive,24.5 µM (active),,inactive,,,
CC1(C)[C@H](C(=O)O[C@H](C#N)c2cccc(Oc3ccccc3)c2)[C@@H]1/C=C(\Cl)C(F)(F)F,inactive,inactive,inactive,inactive,,,,inactive,inactive,inactive,inactive,inactive,inactive,,inactive,-24.1% (inactive),inactive,inactive,,
CCCCCCCCCCCCCC[P+](CCCCCC)(CCCCCC)CCCCCC (tested in a mixture with another compound),5.05 µM (active),30.9 µM (active),4.9 µM (active),24.6 µM (active),13.8 µM (active),,,38.9 µM (active),24.6 µM (active),24.6 µM (active),24.6 µM (active),inactive,inactive,inactive,13.8 µM (active),,13.8 µM (active),13.8 µM (active),,
Oc1c(Br)c(Br)c(Br)c(Br)c1Br,80.5 µM (active),,,inactive,,inactive,,inactive,,inactive,inactive,inactive,inactive,inactive,inactive,,inactive,inactive,,
Nc1ccccc1C(=O)Oc1ccc2ccccc2c1,80 µM (active),inactive,inactive,inactive,,,,inactive,,,,inactive,inactive,inactive,inactive,-20.2% (inactive),,inactive,,
O=[N+]([O-])c1ccc2ccc3cccc4ccc1c2c34,inactive,inactive,inactive,inactive,inactive,inactive,,inactive,inactive,inactive,,inactive,inactive,,,-23.8% (inactive),,,,
